Screens: PubChem, several laboratories
CHT PAM = CHT positive allosteric modulators, primary screen, cell-based, membrane potential dye, choline EC20. B-score at 10 µM. 310,000 tested, 0.49% active. High affinity choline transporter 1 (Homo sapiens), Q9GZV3. CHT-expressing cells; stronger effect = higher value; LV-AA mutant CHT in HEK293 cells;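 active = initial fluorescence not abnormally high and integrated response B-score, plate-corrected, over 3 SD above library mean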
Target sequence (Q9GZV3 whole entry, looked up): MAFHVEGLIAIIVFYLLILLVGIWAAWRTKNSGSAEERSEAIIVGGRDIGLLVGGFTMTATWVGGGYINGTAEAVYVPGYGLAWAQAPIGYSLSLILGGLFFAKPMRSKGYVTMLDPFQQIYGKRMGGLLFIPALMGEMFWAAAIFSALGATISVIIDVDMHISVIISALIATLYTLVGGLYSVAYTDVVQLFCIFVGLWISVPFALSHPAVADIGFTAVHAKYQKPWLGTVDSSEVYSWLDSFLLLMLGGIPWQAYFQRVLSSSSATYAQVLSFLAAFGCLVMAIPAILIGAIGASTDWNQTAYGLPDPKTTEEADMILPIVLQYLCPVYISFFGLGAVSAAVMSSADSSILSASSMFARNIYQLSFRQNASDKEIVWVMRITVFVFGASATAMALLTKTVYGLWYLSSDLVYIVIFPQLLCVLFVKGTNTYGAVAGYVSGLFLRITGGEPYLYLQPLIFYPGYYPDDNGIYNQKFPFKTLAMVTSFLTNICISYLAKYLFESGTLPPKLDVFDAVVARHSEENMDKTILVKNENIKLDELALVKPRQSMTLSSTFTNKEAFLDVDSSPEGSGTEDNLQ
EP2 antag = human EP2 receptor antagonists, primary screen, TR-FRET cAMP, C6 glioma cells; 260,000 tested, 0.52% active; C6 glioma cells expressing human EP2; cells stimulated with saturating PGE2; inhibition, % at 25 µM;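 active = percent inhibition above 40 after rounding to a whole number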;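 note: rat C6 glioma host cells with rolipram phosphodiesterase inhibitor present; the protocol text gives 20 µM as final concentration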
CHT block = inhibitors of human choline transporter CHT; High affinity choline transporter 1 (Homo sapiens), Q9GZV3; CHT-expressing cells, membrane potential dye, choline response; stronger effect = lower value; B-score at 10 µM; 310,000 tested, 0.86% active; AID 488975, 2010;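 active = B-score over 3 SD under the library average, and starting fluorescence ratio not unusually high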;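 note: choline stimulus applied at its EC90 after an EC20 pre-addition; B-score computed on integrated fluorescence ratio after choline addition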
EP2 mod = EP2 receptor modulators, cAMP readout, primary screen, cell-based, HTRF cAMP, PGE2 stimulation. EP2-expressing cells, cAMP HTRF FRET, PGE2 co-stimulation. induction, % at 25 µM. 260,000 tested, 0.83% active;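 active = compounds whose cAMP rise, as percent of the full-agonist control response, exceeds 60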;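 note: rat C6 glioma line stably carrying human EP2 under a CMV promoter; the protocol text gives 20 µM as final concentration; 100% = response of wells given 1 µM PGE2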
CHT block conf = CHT inhibitors, confirmation, cell-based, membrane potential dye, duplicate; shares compounds with CHT block; CHT-expressing cells, choline membrane potential dye; LV-to-AA substituted CHT, HEK293 cells; CHT activity remaining % of control (stronger effect = lower value), % at 10 µM; 2,400 tested, 70% active;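 active = choline transporter activity left, mean of duplicates at 10 µM, below buffer-only control mean minus 3 SD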;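 note: depolarization triggered by choline at its EC90 following an EC20 pre-addition; 0% = hemicholinium-3 full block and 100% = buffer-only control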
HEK293 CHT ctr = membrane potential effects in parental HEK293, counter-screen for CHT inhibitor project, cell-based, membrane potential dye; shares compounds with CHT block; choline response; active = decrease or increase beyond buffer ±3SD; membrane potential ratio readout (active if shifted either direction beyond buffer ±3SD; no single direction) at 10 µM; 2,400 tested, 4% active; AID 493222, 2011;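 note: parental cells lack the transporter so any hit is non-specific; ratio is peak minus trough fluorescence over baseline after EC90 choline challenge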
Numbers without * were called inactive. This is a sample that favours compounds with a hit; in the whole collection about 2.1% have one here.

Results for O=S(=O)(NC1CCCC1)c1ccc(S(=O)(=O)N2CC=C(c3ccc(F)cc3)CC2)cc1 ?
EP2 antag: 8.9; EP2 mod: 3.1

What do the screens show for `COc1cccc(NC(=O)CSc2nnc3c4ccccc4n(C)c3n2)c1`?
EP2 antag: 8.9; EP2 mod: -13.0

How did COc1ccc(C/C(O)=C(\C#N)c2nc3ccccc3s2)cc1 do in these assays?
CHT PAM: inactive; EP2 antag: 37.8; CHT block: -4.96*; EP2 mod: -3.5; CHT block conf: 55.0%*; HEK293 CHT ctr: inactive

How did CC1=C(C(=O)N2CCCC(CCC(=O)NCc3ccccc3F)C2)OCCO1 (stereo unspecified) do in these assays?
CHT PAM: inactive; EP2 antag: 7.8; CHT block: -6.09*; EP2 mod: 12.8; CHT block conf: inactive; HEK293 CHT ctr: inactive

Results for Cc1csc(=N)n1CC(=O)N1CCc2ccccc21 ?
CHT PAM: inactive; EP2 antag: 20.1; CHT block: -9.58*; EP2 mod: -13.4; CHT block conf: 21.3%*; HEK293 CHT ctr: inactive

What do the screens show for `O=c1c2cc(Br)ccc2nc(-c2cccc(C(F)(F)F)c2)n1O`?
CHT PAM: inactive; EP2 antag: 15.2; CHT block: -6.02*; EP2 mod: 26.0; CHT block conf: 38.6%*; HEK293 CHT ctr: inactive

Results for Cn1ccnc1C1(O)CC2CCC(C1)N2C(=O)Nc1ccccc1C(F)(F)F (stereo unspecified) ?
EP2 mod: -27.5

How did N#C/C(=N\Nc1cccc([N+](=O)[O-])c1)C(=O)c1ccc(Br)cc1 do in these assays?
CHT PAM: inactive; EP2 antag: 10.6; CHT block: -10*; EP2 mod: -18.1; CHT block conf: 63.4%*; HEK293 CHT ctr: inactive

What do the screens show for `Cn1c2c(c3ccccc31)CCN1CCC[C@]21c1ccccc1`?
CHT PAM: inactive; CHT block: -5.12*; CHT block conf: inactive; HEK293 CHT ctr: inactive

Results for C=Cn1cc[n+](CC(=O)c2ccc(-c3ccccc3)cc2)c1 ?
CHT PAM: inactive; CHT block: -6.69*; CHT block conf: 60.0%*; HEK293 CHT ctr: inactive

Results for C/C(Cl)=C/CSc1nc2c(c(=O)n(C)c(=O)n2C)n1Cc1ccc(F)cc1 ?
EP2 antag: 12.1; EP2 mod: 41.8

Results for O=C(NCc1cccc(C(F)(F)F)c1)c1cc(Cl)ccc1Cl ?
CHT PAM: inactive; EP2 antag: 7.0; CHT block: -5.78*; EP2 mod: -59.6; CHT block conf: inactive; HEK293 CHT ctr: inactive

How did COc1ccc(/C=C\C(=O)NCC(=O)N/N=C/c2ccc(O)cc2O)cc1 do in these assays?
CHT PAM: inactive; EP2 antag: 5.8; CHT block: -5.47*; EP2 mod: -33.0; CHT block conf: inactive; HEK293 CHT ctr: inactive

Results for CC(SCc1ccccc1)C(=O)N/N=C/c1ccc(OCC(=O)NCc2ccco2)cc1 (stereo unspecified) ?
CHT PAM: inactive; EP2 antag: 6.0; CHT block: -8.14*; EP2 mod: -10.2; CHT block conf: 47.2%*; HEK293 CHT ctr: inactive

Results for CC(C)(C)NC(=O)C(c1cccnc1)N(Cc1ccccc1)C(=O)c1csnn1 (stereo unspecified) ?
EP2 antag: 3.0; EP2 mod: -103.3

How did O=C1Nc2ccc(S(=O)(=O)NCCc3ccccc3)c3cccc1c23 do in these assays?
EP2 antag: 14.3; EP2 mod: -31.6

What do the screens show for `CC(C)(CC(=O)N1CCN(c2ccc(Cl)cc2)CC1)CC1=NS(=O)(=O)c2ccccc2N1`?
CHT PAM: inactive; CHT block: inactive; EP2 mod: -17.6
